# Among all 4,900 compounds or so, about 2,100 (43%) were called active.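 Rule for the calls: active = thallium signal inhibited by more than 5 SD of the compound-free buffer control wells, on both duplicate plates; inactive = the rest.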 So high a share suggests a set chosen from earlier hits. This excerpt belongs to a sample that is enriched for actives.
# Target: Potassium channel subfamily K member 9 (Homo sapiens) (UniProt Q9NPC2)
# Assay: KCNK9 potassium channel inhibitors, confirmation, HEK293 cells, thallium flux, duplicate (AID 492992);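 for inhibition: 0% = assay buffer control wells without compound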
# Settings: FluxOR thallium flux fluorescence, at 10 µM; active compounds read high
# Chain of Potassium channel subfamily K member 9 (Homo sapiens) (Q9NPC2 whole entry, looked up): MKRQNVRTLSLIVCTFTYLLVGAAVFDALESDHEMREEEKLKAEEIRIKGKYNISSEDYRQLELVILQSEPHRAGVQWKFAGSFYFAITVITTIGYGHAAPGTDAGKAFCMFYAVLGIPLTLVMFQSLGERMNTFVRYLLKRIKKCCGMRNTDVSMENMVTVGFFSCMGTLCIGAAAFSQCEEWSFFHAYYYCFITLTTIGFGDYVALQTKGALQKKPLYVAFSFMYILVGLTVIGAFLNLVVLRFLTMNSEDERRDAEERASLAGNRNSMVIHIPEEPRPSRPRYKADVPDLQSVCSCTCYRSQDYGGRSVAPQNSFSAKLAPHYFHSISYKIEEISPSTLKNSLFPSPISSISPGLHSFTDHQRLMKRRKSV
row,SMILES,inhibition
1,CCOC(=O)C1SC2(C(F)(F)C(F)F)CC1(O)c1c(c(OC)c3occc3c1OC)O2 (stereo unspecified),23.5% (active)
2,CC(C)(C)c1ccc(CN2C(=O)CN=C(c3ccccc3)c3ccccc32)cc1,59% (active)
3,CC(C)(C)c1ccc(OC(=O)N2CCCCC2)cc1,inactive
4,CC(C)n1c(=O)c(C=Nc2ccc(Br)cc2)c(O)n(Cc2ccco2)c1=O,inactive
5,CCCCCCN=C(CC)c1c(O)n(CCCC)c(=O)[nH]c1=O,46.5% (active)
6,CCCCCCCCCCCCn1ccc(=N)cc1,52.5% (active)
